# According to the supplement of paper PMC11417369:
# ± gives the standard deviation of the averaged measurements. In all, about 25,000 sequences were measured (“ln(normalized median fluorescence intensity)”: median about 8.9, highest 2% from about 10 on). What follows is part of a selection rich in the highest values, with near analogues and random picks from the rest.
# Tested on: PfAP2-LT AP2 domain (GST-tagged)
# Test: gcPBM binding intensity (ln(normalized median fluorescence intensity)); higher = stronger DNA binding
# Method in brief: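 Using an Agilent 4 × 180k array, primer-extended double-stranded 36-bp intergenic genomic probes and negative controls were exposed for 1 h to GST-fused P. falciparum DNA-binding domains expressed in E. coli. Binding was carried out in 1× PBS with 1% milk, 0.2 mg/ml BSA, 0.5% salmon testes DNA and 0.03% Triton X-100, and protein was detected with Alexa488 anti-GST antibody and a 488 nm scan. Binding intensity is the highest Masliner-normalised natural-log median intensity across replicate spots of either probe orientation.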
row,Sequence,gcPBM binding intensity (ln)
1,CCCTCCCCATGTTTAGTGCAAAAATATTTGAAATTG [GTGCAC_site9873],10.1 ± 0.057
2,TACAAAAGTTAAACATGTACTTAATTATATGTTTTT [XGTACX_site2852],8.57 ± 0.44
3,ATAAATAAAATATGCACACAAATATAGGAAACAACA [CACACA_site2561],9.38 ± 0.38
4,AAAAAAAAAAAAAAAACACACACAACACCCATACCT [CACACA_site9208],9.92 ± 0.14
5,AAAATCACAAAACACACACACACAAAAAAAAAAAAA [CACACA_site1443],9.49 ± 0.53
6,CTATAAAAATATAATTGTACAAATTTTTATATCTTA [XGTACX_site7722],8.35 ± 0.45
7,TGCACAAAATTATGCACACACCTAAAATTAATTTTT [CACACA_site5596],9.06 ± 0.34
8,TATTGCCCTGGACACACACACATATATATATATATA [CACACA_site5389],10.2 ± 0.064
9,TATTTTTCCATATGCACACACACCGTATCTAGAATA [CACACA_site6654],9.47 ± 0.37
10,CACAAAAATAAACACACACACATATATATATATATA [CACACA_site4704],10.21 ± 0.057
11,AAAGGTTTATCTGATACACACATAAGTGATCAGGTT [CACACA_site6233],8.83 ± 0.33
12,TATATAAATAGACACACACACATATAAATATAAATA [CACACA_site6503],9.69 ± 0.32
13,AAAAATATGCTTCCATGTACTTAAAAAAAAAATTTA [XGTACX_site3617],8.34 ± 0.47
14,TATTTATTTATAAACACACAAATATTTTTATTTATA [CACACA_site6889],8.49 ± 0.32
15,AAAATTTTGGAACGTGCACACATATGTAATATATAT [CACACA_site9004],9.32 ± 0.37
16,TACACAAATATATATATATATATATATATATATATA [XGTACX_negctrl_site305],10 ± 0.5
17,GGTATACACAAGTATACACACATATAAATATAAATA [CACACA_site7511],9.16 ± 0.49
18,GGCATATATATATGCACACATACATATATACATGTG [CACACA_site3859],9.7 ± 0.3
19,ATAATCCTTAAACACACACACACACTAATAAATAAA [CACACA_site8052],10.1 ± 0.25
20,GCCTTCCTTCTAAATGCACACGGAAAGTATAAATGT [CACACA_site8797],9.04 ± 0.31
21,AAATAAAATAAAACAACACACACGAATGTATAAATA [CACACA_site885],9.45 ± 0.33
22,ATATATAATATTTTTATTTTTATTTTTTTTTTATGA [TGCATGCA_negctrl_site577],8.34 ± 0.49

row,Sequence,gcPBM binding intensity (ln)
1,TTATATTAAACAAACACACACATATATATATATATA [CACACA_site2382],9.54 ± 0.49
2,AGGAGGAACAAACAAAACAATAAAAATTATAATAAA [GTGCAC_negctrl_site206],8.78 ± 0.64
3,AAATGGAAAAGGTGTACACAAAAAAAAGGGAAAAGC [CACACA_site5331],9.37 ± 0.5
4,ATAATATAAATATGCACACAAATTATTACCCAAAAA [CACACA_site2524],9.03 ± 0.41
5,ACCATGAAAATATTATGTACATATGTATTATATATA [XGTACX_site408],8.87 ± 0.33
6,TACATATACAGACACACACACACACCCCCACAAAAA [CACACA_site495],10.45 ± 0.099
7,AAATTTGGCAGACACACACACACACGCACACGCACA [CACACA_site6423],10.4 ± 0.33
8,TAATTATGTACTATTATACACACGTTTAATTGTAAA [CACACA_site206],8.74 ± 0.42
9,CATATACTCGGACACACACACACACCGACAAAAAAA [CACACA_site4433],10.1 ± 0.41
10,AGATATAAGAAAAGCACACACACACTAGAAAAAAAA [CACACA_site5559],9.92 ± 0.33
11,AGGCACACAAACATATGTACACATATATATATATAT [XGTACX_site4723],10.21 ± 0.078
12,TTATTATTCCCTCATTTTGTTACCATTATTTCAATT [CACACA_negctrl_site1023],8.88 ± 0.54
13,CGTGGGAGCGGACACACACACACACCCATATATATA [CACACA_site4340],9.86 ± 0.41
14,AAGCTTTCATAAAGATGTACTTTTTAAAAATAATCT [XGTACX_site5725],8.28 ± 0.3
15,TATATTTATAAGTGTACACATTATATAAATCCCTAT [CACACA_site6122],8.65 ± 0.42
16,AAAGGTATATATGTGTGTACATATATATATATATAT [XGTACX_site5629],9.955 ± 0.0071
17,TGCCTTATTAAAAGAATTACACATATTTAATCGAAA [GTGCAC_negctrl_site153],8.31 ± 0.39
18,AACATATTAATGTACACACACCCACGCACAAACAAA [CACACA_site7320],9.765 ± 0.092
19,ACTTGACACGGACACACACACATATATAAAAAAAAA [CACACA_site4576],9.53 ± 0.51
20,ATATAATATATATATAAACACACAAAAAAAATTATA [CACACA_site8434],8.97 ± 0.45
21,AATAAATAAGCACATACACACATACATACATACATA [CACACA_site6075],9.54 ± 0.26
22,ACATAATTAACAAATACACACACACCCACCCACAAA [CACACA_site8069],10.3 ± 0.13
